Hits are enriched below; roughly 6% of the tested compounds scored in any of these assays.
D1 potentiator: Potentiators of Human D1 Dopamine Receptor: qHTS. AID 504651, 2011. hit rate 0.036% among 360,000. D(1A) dopamine receptor (Homo sapiens), P21728. HEK293 TREx D1 cells, calcium flux, dopamine EC20 potentiation. potentiation, % at 10 µM; in the data active = potentiation above about 30%
D1 antagonist: Antagonist of Human D 1 Dopamine Receptor: qHTS | D(1A) dopamine receptor (Homo sapiens), P21728 | HEK293 TREx D1 cells, calcium flux, dopamine EC80; active compounds read low | activity change, negative = inhibition, % at 10 µM | hit rate 3.2% among 360,000; in the data active = activity change below about -30%
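Tetracycline-induced HEK293 Trex D1 cells, force-coupled to calcium, dye-loaded; compounds added and read 180 s, then EC80 dopamine added and calcium flux tracked kinetically another 180 s.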
D1 agonist: Allosteric Agonists of the Human D1 Dopamine Receptor: qHTS; HEK293 T-REx D1 cells, calcium flux, agonist mode; AID 504660, 2011; D(1A) dopamine receptor (Homo sapiens), P21728; hit rate 1% among 360,000; activation, % at 2 µM; in the data active = activation above about 30%
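Inducible HEK293 T-REx D1 cells, force-coupled to calcium signalling, were plated at 4000 cells/well with tetracycline and held overnight at 30 C. After no-wash calcium dye loading, compound-evoked calcium rise over 180 s flagged agonists.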
D3 ag: qHTS of D3 Dopamine Receptor Agonist: qHTS | max activation, % | AID 652048, 2013 | D3R DiscoveRx beta-arrestin cells, luminescence, 90 min | D(3) dopamine receptor (Homo sapiens), P35462 | hit rate 0.58% among 410,000; in the data active = max activation above about 30%
Target sequence (P35462 whole entry, looked up): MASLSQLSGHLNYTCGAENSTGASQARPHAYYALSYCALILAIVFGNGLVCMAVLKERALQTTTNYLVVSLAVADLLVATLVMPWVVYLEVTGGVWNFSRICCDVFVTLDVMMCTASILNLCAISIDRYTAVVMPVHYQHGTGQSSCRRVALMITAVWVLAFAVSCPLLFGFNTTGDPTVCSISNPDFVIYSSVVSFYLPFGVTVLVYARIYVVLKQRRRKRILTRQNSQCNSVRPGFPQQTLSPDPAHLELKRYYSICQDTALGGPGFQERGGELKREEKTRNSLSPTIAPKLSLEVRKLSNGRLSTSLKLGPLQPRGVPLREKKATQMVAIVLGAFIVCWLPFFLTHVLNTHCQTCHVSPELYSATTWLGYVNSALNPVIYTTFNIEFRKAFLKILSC
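Agonist-mode cell screen: cells plated at 1500/well and incubated overnight at 37 °C, then exposed to library compounds for 90 min at 37 °C. Detection reagent was added for 30–60 min at room temperature, and luminescence was read.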
DRD3 antagonist: qHTS of D3 Dopamine Receptor Antagonist: qHTS. max response, negative = inhibition, %. hit rate 2.5% among 360,000. D3R cells, DiscoveRx beta-arrestin luminescence, antagonist mode; active compounds read low. D(3) dopamine receptor (Homo sapiens), P35462. AID 652054, 2013; in the data active = max response below about -50%; inconclusive = no clear call, values can overlap the other calls
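Cells plated overnight at 1500 cells/well, then exposed to library compounds with dopamine controls for 90 minutes at 37 degrees C. DiscoveRx reagent added for 30–60 minutes at room temperature; luminescence read, quantitative HTS format.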
Large screens that a line does not name were inactive.

CCCc1nc2sc3ccccc3c(=O)c2c(=O)n1Cc1ccco1	D1 agonist 80
COc1cccc(CNC(=O)c2ccc(Cl)c(NC3=NC4CS(=O)(=O)CC4S3)c2)c1 (configuration not stated)	D1 antagonist -90
CCOc1ccc(-c2cc3c(=O)n(Cc4nc(-c5ccc(OC)cc5OC)oc4C)ccn3n2)cc1Cl	none (no result: DRD3 antagonist)
O=C1OC2(c3ccccc31)c1cc(Br)c(O)c(Br)c1Oc1c2cc(Br)c(O)c1Br	none (no result: D1 potentiator, D1 antagonist, D1 agonist, DRD3 antagonist)
COc1ccc(C(CNC(=O)c2oc3ccc(C)cc3c2C)N2CCCCC2)cc1 (configuration not stated)	DRD3 antagonist -104
O=C(NCCSc1ncc(-c2ccc(F)cc2)[nH]1)c1ccco1	none
CSc1ccc(CN2CCC(C)(Oc3cccc(F)c3)C2)cc1 (configuration not stated)	DRD3 antagonist -91.9 (no result: D1 potentiator, D1 antagonist, D1 agonist)
O=C(Cn1c(=O)c2cccn2c2ccc(F)cc21)N1CCN(c2ccccc2)CC1	none (no result: DRD3 antagonist)
COc1ccccc1N1CCN(C/C(C)=C/c2ccccc2)CC1	DRD3 antagonist -88.8
Cc1ccc(C(=O)Nc2nc(-c3ccccc3)c(-c3ccccc3)o2)cc1	DRD3 antagonist -84.6
C/C(=N/Nc1ccccc1[N+](=O)[O-])c1ccc([N+](=O)[O-])cc1	none
CC(=O)c1cc(F)c(N2CCN(C(=O)COc3ccc(F)cc3)CC2)cc1C	D1 antagonist -32.9
CCc1ccc2[nH]c(=O)c(C(c3nnnn3CC3CCCO3)N3CCCc4ccccc43)cc2c1 (configuration not stated)	D3 ag 37.9
Cc1cccc(N2CCN(C(=O)c3cn(C4CCCCC4)c(=O)c4c3c3ccccc3n4C)CC2)c1C	none (no result: DRD3 antagonist)
CCc1ccc(NC(=O)CN2C(=O)c3ccccc3Sc3ccc(C(=O)N4CCCC4)cc32)cc1	none (no result: DRD3 antagonist)
N#CN1CCC(N[S+](=O)([O-])c2cccc(F)c2)CC1	none (no result: D3 ag, DRD3 antagonist)
CCOC(=O)c1cnc2ccccc2c1NCc1ccco1	D1 antagonist -39
Nc1nc(Sc2ccc([N+](=O)[O-])c3nonc23)c2[nH]cnc2n1	DRD3 antagonist -59.8 (no result: D1 potentiator, D1 antagonist, D1 agonist)
Cc1ccc2nc3sc(C(=O)Nc4ccc(N5CCOCC5)cc4)c(N)c3cc2c1	D1 agonist 39 (no result: D3 ag, DRD3 antagonist)
Cc1noc(/C=C/N(C)C)c1S(=O)(=O)N1CCCC(C(=O)NCc2ccccc2Cl)C1 (configuration not stated)	D1 antagonist -51
O=C(CCCc1ccccc1)Nc1ccnn1C1CCN(Cc2ccccc2F)CC1	none
O=C(O)CCC(=O)N1CCN(c2ccccn2)CC1	none
Cc1ccc2c(c1)N(C(=O)N1CCC(C(=O)Nc3cccc(F)c3)CC1)CCO2	none (no result: DRD3 antagonist)
CC(C)c1cc(=O)oc2c3c4c(cc12)CCCN4CCC3	D1 agonist 30
O=C(COc1ncnc2ccccc12)NCc1ccc2c(c1)OCO2	none
Cc1cc2nc(/C(C#N)=C\c3ccc(-c4ccccc4C(=O)O)o3)[nH]c2cc1C	D1 agonist 82
Cc1nc2ccccn2c1C(=O)/C=C/c1cccc([N+](=O)[O-])c1	none
CN1CCN(c2cc(C(F)(F)F)nc3ccc(F)cc23)CC1	none
Cc1ccc2nc(-c3ccc(NC(=O)CN4CCN(C(=O)c5ccco5)CC4)cc3)sc2c1	D3 ag 36
CCc1c(C)sc2c1CCN(C(=O)Nc1cc(Cl)c(OC)cc1OC)C2c1ccccc1 (configuration not stated)	none (no result: DRD3 antagonist)
CC/C(=N\Nc1ccc([N+](=O)[O-])cc1[N+](=O)[O-])c1ccc(O)cc1	D1 antagonist -34.1
CCOC(=O)[C@@](C)(N)Cc1ccc(O)c(O)c1	none (no result: D1 potentiator, D1 antagonist, D1 agonist, DRD3 antagonist)
CC(=O)N1CCN(CC(C)(C)NS(=O)(=O)c2ccccc2)CC1	none (no result: D1 potentiator, D1 antagonist, D1 agonist)
COc1ccc(NC(=O)c2ccc(C)cc2Cl)c([N+](=O)[O-])c1	DRD3 antagonist -63
Cc1cccc(/C=C/C(=O)c2ccc(NC3=NCCCS3)cc2)c1	DRD3 antagonist -57
Cc1cc(N/N=C/c2ccc(Cl)cc2Cl)nc(NCc2ccccc2)n1	D1 antagonist -48
COc1ccc(CN2CCN(c3ccccc3OC)CC2)cc1OC	DRD3 antagonist -77
Cc1ccc(-c2nc3ccc(C)cn3c2Cc2ccccc2C(F)(F)F)cc1	none (no result: D1 potentiator, D1 antagonist, D1 agonist)
CCC(=NNc1ccc([N+](=O)[O-])cc1[N+](=O)[O-])c1ccccc1	none (no result: D1 potentiator, D1 antagonist, D1 agonist)
Cc1cc(C2(c3ccc(O)c(C)c3)OC(=O)c3ccccc32)ccc1O	none
COc1ccc(S(=O)(=O)N2CCN(c3ccccc3)CC2)cc1OC	none (no result: D1 potentiator, D1 antagonist, D1 agonist)
CC(C)Oc1ccc(CNC(=O)c2ccc(NC(=O)c3nsc4ccccc34)cc2)cc1	none (no result: DRD3 antagonist)
Cc1nc(-c2coc3cc(O)c(C)cc3c2=O)cs1	D1 antagonist -51
CCOC(=O)c1nn(-c2ccccc2)c(=O)cc1OCC(=O)Nc1ccccc1OCC	none
N#C/C(=C/c1ccc(N2CCCCCC2)o1)c1ccc(Cl)cc1	DRD3 antagonist -64
COc1ccccc1CCN1CCCC(CN(C)CC(C)(C)CO)C1 (configuration not stated)	none
Cc1nc(-c2ccc(S(=O)(=O)NCc3ccc(F)cc3)cc2)co1	D1 antagonist -55.8 (no result: DRD3 antagonist)
COc1ccc(C(CNC(=O)c2oc3ccccc3c2C)N2CCCCC2)cc1 (configuration not stated)	none (no result: DRD3 antagonist)
Cc1ccc(-c2noc(CN(C(=O)c3cccs3)C(C)C)n2)cc1	D1 antagonist -30
CC(C)c1ccc(NC(=S)NC2CCN(Cc3ccccc3)CC2)cc1	D1 agonist 36, DRD3 antagonist inconclusive
COc1ccc(C2C=C(c3ccc(C)c(C)c3)Nc3ncnn32)c(OC)c1OC (configuration not stated)	DRD3 antagonist -68
CCCCCn1nc(C(=O)OCC(=O)c2c(N)n(C)c(=O)n(C)c2=O)c2ccccc2c1=O	none
Cc1ccc(C)c(Cn2c3ccccc3c3cnn(CC(=O)NC4CCCCCC4)c(=O)c32)c1	none (no result: DRD3 antagonist)
COc1cccc(CC2(CO)CCCN(Cc3c(C)cc(C)cc3-n3cccn3)C2)c1 (configuration not stated)	D1 antagonist -36.5
Cc1cccc(Cn2c(=O)n(-c3cc(C)cc(C)c3)c(=O)c3oc4ccccc4c32)c1	none (no result: DRD3 antagonist)
CC(C)(CN1CCN(C(c2ccccc2)c2ccccc2)CC1)NS(=O)(=O)c1ccccc1	DRD3 antagonist -52.6

Screening results: PubChem, National Center for Advancing Translational Sciences (NCATS)
